CHO-K1 Ca antag – M1 antagonist counterscreen hit in parental CHO-K1 cells | 360,000 compounds, 0.6% hits | inhibition, % at 3 µM | AID 602250 | ATP-induced calcium, Fluo-8 fluorescence;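 active means inhibition above a per-plate cutoff, the plate's mean sample inhibition plus 3 SD, cut at about 24% in these data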;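 further: 0% = DMSO plus EC80 ATP and 100% = DMSO alone without ATP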
M1 PAM – potentiates human M1 receptor response to acetylcholine; CHO-K1 hM1, Fluo-8 calcium fluorescence, ACh EC20; 0% = ACh EC20, 100% = maximal ACh; activation, % at 3 µM; 360,000 compounds, 0.088% hits; AID 588819; in the data active means activation above about 19%, passing the limit was not always enough
Target sequence (P11229 whole entry, looked up): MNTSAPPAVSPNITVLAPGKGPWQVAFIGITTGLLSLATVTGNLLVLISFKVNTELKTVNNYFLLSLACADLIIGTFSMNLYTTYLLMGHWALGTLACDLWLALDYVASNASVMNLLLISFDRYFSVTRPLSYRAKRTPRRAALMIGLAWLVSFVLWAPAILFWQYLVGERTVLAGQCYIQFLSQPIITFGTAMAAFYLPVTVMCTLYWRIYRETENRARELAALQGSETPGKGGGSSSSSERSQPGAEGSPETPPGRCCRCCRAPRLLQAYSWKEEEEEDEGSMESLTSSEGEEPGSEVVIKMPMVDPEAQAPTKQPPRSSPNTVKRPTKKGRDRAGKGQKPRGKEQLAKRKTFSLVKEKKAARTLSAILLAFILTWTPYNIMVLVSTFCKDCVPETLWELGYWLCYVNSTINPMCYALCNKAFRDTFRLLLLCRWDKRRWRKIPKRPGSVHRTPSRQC
CHRM1 agonist – human M1 muscarinic receptor agonism | P11229 | CHO-K1 hM1, Fluo-8 calcium fluorescence, agonist mode; 0% DMSO, 100% acetylcholine EC100 | activation, % at 3 µM | 360,000 compounds, 0.33% hits | AID 588814;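 active means activation above the run's mean compound activation plus 3 SD, cut at about 16% in these data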;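 further: peak over basal fluorescence ratio within a 140 s kinetic read after compound addition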
M1 antag – antagonists of human M1 muscarinic receptor; inhibition, % at 3 µM; 360,000 compounds, 1.3% hits; CHO-K1 hM1, Fluo-8 calcium fluorescence, ACh EC80 antagonist; P11229;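 active means percent inhibition above its own plate's cutoff, namely the mean of that plate's compound wells plus 3 SD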;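 further: peak over basal fluorescence ratio during 140 s after agonist addition; 0% = ACh EC80 plus DMSO and 100% = DMSO alone without agonist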
CHO-K1 Ca PAM – M1 PAM counterscreen hit in parental CHO-K1 cells. ATP EC20, Fluo-8 calcium fluorescence; 0% at ATP EC20, 100% at ATP max. activation, % at 3 µM. 360,000 compounds, 0.02% hits;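 active means activation above the run cutoff, the mean activation of all test compounds plus 3 SD, cut at about 40% in these data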;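 further: peak over basal fluorescence ratio in a 140 s read after ATP addition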
M1 ag parental – M1 agonist counterscreen hit in parental CHO-K1 cells; Fluo-8 calcium fluorescence; scaled to maximal ATP response, vehicle zero; activation, % at 3 µM; 360,000 compounds, 0.48% hits; AID 602248; in the data active means activation above about 15%;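 further: untransfected CHO-K1 host cells lacking M1 receptor as counterscreen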
An asterisk follows results filed as active; · = not tested or not shown. This is a sample that favours compounds with a hit; in the whole collection about 2.3% have one here.

SMILES	CHO-K1 Ca antag	M1 PAM	CHRM1 agonist	M1 antag	CHO-K1 Ca PAM	M1 ag parental
CCOC(=O)c1nn(-c2ccc(F)cc2)c(=O)c2c(N)scc12	-4	17	-6	-6	20	0
O=C1c2cccc3c(N4CCCCC4)ccc(c23)C(=O)N1c1cccc(O)c1	23	-7	36*	32*	-1	30*
Cc1cccc(CN2CCCC(C(=O)c3ccc4c5c(cccc35)CC4)C2)n1 (stereo unspecified)	-10	-22	-4	95*	15	2
COc1cc(OCc2ccccc2)c(CC(=O)O)c([N+](=O)[O-])c1	-15	6	-5	-12	14	1
O=C(CC1Nc2ccccc2NC1=O)Nc1ccc2c(c1)OCO2 (stereo unspecified)	28*	-6	-6	5	-18	0
Cc1ccc(/C=C/C(=O)O)cc1S(=O)(=O)N1CCCCC1	-2	24*	0	40*	-9	1
CC1(C(=O)NC2CCc3ccccc32)CCN1CCc1ccccc1 (stereo unspecified)	-3	2	-7	-5	8	-1
COc1ccc(CCNC(=O)CCC(=O)c2cccs2)cc1OC	28*	-5	-3	11	-26	0
CCN(CC)C(=O)C1=C(C)N(Cc2ccc(F)cc2)C(=O)C(CC(=O)NCCCCc2ccccc2)C1 (stereo unspecified)	-17	12	15	-17	22	1
CCOC(=O)C1CCCN(c2cc(C)nc3cc(-c4ccc(F)cc4)nn23)C1 (stereo unspecified)	-22	-26	46*	24	22	0
COC(=O)[C@H]1C[C@H](OC(=O)NCc2ccco2)[C@@]2(O)CN(S(=O)(=O)c3ccc(C)cc3)CC2[C@H]1C(=O)OC (stereo partly specified)	-5	5	-3	-11	13	0
O=C(CC[C@H]1O[C@@H](n2cnc3c(NC(=O)c4ccccc4)ncnc32)[C@H](O)[C@@H]1O)NCC(F)(F)F	10	3	-5	-1	10	1
CCC1Sc2ccc(S(=O)(=O)Nc3ccc(OC)c(OC)c3)cc2NC1=O (stereo unspecified)	34*	-12	5	23	-6	12
CC(C)c1ccc(C(=O)NNC(=O)c2ccncc2)cc1	-9	7	-3	-5	23	0
COCCNC(=O)c1ccc2c(=O)n(CCCN3CCCC3=O)c(=S)[nH]c2c1	-13	10	-2	-9	14	1
COc1cc(/C=C2\S/C(=N/S(=O)(=O)c3ccccc3)NC2=O)c([N+](=O)[O-])cc1OC	27*	11	3	-7	-7	2
CCC1(c2ccc(F)cc2)NC(=O)N(CC(=O)N2c3ccccc3NC(=O)CC2C)C1=O (stereo unspecified)	9	10	-1	-6	-13	0
CCc1nc2ccc(C(=O)NCCOc3ccc(OC)cc3)cn2c1N(CC)Cc1ccc(OC)c(OC)c1	-2	0	-7	-10	-2	2
Cc1cccc(C)c1Nc1nc2ccccc2o1	25*	-7	-4	9	-6	0
O=c1c2c([nH]n1-c1ccccc1)C[C@@H](C1CCCCC1)O[C@H]2c1ccc(F)cc1	-8	·	·	·	10	0
Cc1cc(=O)n2nc(N3CCCC(C(=O)N4CCOCC4)C3)sc2n1 (stereo unspecified)	-11	10	-2	-14	18	1
O=C(CCN1C(=O)/C(=C/C=C/c2ccccc2)SC1=S)Nc1nccs1	26*	9	3	-5	-6	-1
CC1(c2ccc([N+](=O)[O-])cc2)NC(=O)N(CC(=O)Nc2cccnc2Cl)C1=O (stereo unspecified)	-7	9	22*	-6	15	9
O=C(CCS(=O)(=O)c1ccc(Br)cc1)Nc1ccccn1	24*	-11	0	19	-16	1
c1ccc2c(c1)CCc1ccccc1C2=C1CCNCC1	-3	-25	-7	100*	7	1
SMILES	CHO-K1 Ca antag	M1 PAM	CHRM1 agonist	M1 antag	CHO-K1 Ca PAM	M1 ag parental
CC(=O)c1ccc(S(=O)(=O)N2CCN(c3ccnc4cc(Cl)ccc34)CC2)cc1	-1	-17	-2	30	2	9
CN(C)CCOc1cc(Cl)cc(Cl)c1	1	-9	-10	-5	10	0
CCOC(=S)SCC(=O)Nc1nc(-c2ccc(Br)cc2)cs1	-5	4	-4	32*	11	2
CCCN1C2CCCC1CC(NC(=O)c1ccccc1F)C2 (stereo unspecified)	17	-7	-5	10	-8	0
COc1ccc(Cc2nnc(NC(=O)Nc3ccc(C)cc3)s2)cc1OC	13	10	0	-10	-12	0
CN(C)c1ccc(/C=C/C(=O)c2cccnc2)cc1	20	-18	60*	28	-8	65*
Cc1ccn2c(NCc3ccccc3)c(-c3cccc(SC4CCCCC4)c3)nc2c1	-20	-10	-7	10	8	0
Cc1ccc(N/N=C(\C#N)C(N)=S)cc1C	7	1	0	5	-2	16*
O=C(COC(=O)C12CC3CC(CC(Br)(C3)C1)C2)N1CCOCC1	12	8	-9	1	12	17*
O=C1/C(=C/c2cccc(F)c2)Oc2cc(O)ccc21	-14	-2	7	-1	-7	15*
COc1ccc(-c2nc3ccccn3c2NCc2ccc3c(c2)OCO3)cc1	4	-9	-1	13	3	3
CCOC(=O)C1CCCN(C(=O)CCCn2nnnc2CN2CCC(C)CC2)C1 (stereo unspecified)	-12	0	22*	-8	2	1
COc1cc(-n2c(C)nc3ncn(-c4ccccc4)c3c2=O)cc(OC)c1OC	-8	-3	-2	-13	-1	0
CC1=C(C#N)C(C(F)(F)F)(C(F)(F)F)N=C(c2ccco2)N1	-1	-12	5	14	13	16*
Cc1ccc(OCC(=O)OCC(=O)Nc2sccc2C(N)=O)cc1C	33*	-13	-2	22	-8	13
O=C(c1ccc(CN2CCOCC2)cc1)N1CCC(Cc2ccccc2)CC1	-6	-1	-4	0	13	1
CCOC(=O)c1[nH]c(C)c(C(=O)N2CCN(C(=O)OCC)CC2)c1CC	26*	1	0	4	-12	0
CC1CCN(c2nc3ccc(C(=O)N4CCN(Cc5ccc6c(c5)OCO6)CC4)cc3s2)CC1	9	-17	-11	29*	3	0
CCCN1C2CCCC1CC(NC(=O)c1ccccc1)C2 (stereo unspecified)	-1	-16	-6	42*	-3	0
Cc1c(C=C(C#N)c2ccc([N+](=O)[O-])cc2)c(=O)n(-c2ccccc2)n1C	-9	-21	-7	30*	9	0
COC(=O)c1ccc(N2CCOCC2)c(NC(=O)Nc2cccc(OC)c2)c1	14	5	-4	-6	-8	0
O=C(c1cccc(C(F)(F)F)c1)C1CCCN(Cc2cccc(OCCO)c2)C1 (stereo unspecified)	9	-31	-11	39*	-2	4

Screens from PubChem BioAssay.
